Test results from PubChem BioAssay.
The source made the active and inactive calls.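 The calls were made as follows, unless noted: active = NADPH fluorescence slope more negative than the mean of all samples by about 3 SD, 99.7% confidence; inactive = the rest.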

Assays:
[1] = inhibitors of TNFa-induced NFkB p65 translocation, primary screen, imaging, HUVEC, MLSMR starter and 10KST1 sets (AID 438;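 active = inhibition above 20% together with a positive visual image hit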;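 also: compound added about 3h40 before a 20 min TNFalpha stimulation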;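 as to inhibition: signal is the nuclear over cytoplasmic p65 intensity ratio per well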); settings: HUVEC TNFa-induced p65 nuclear translocation; cell count: measured here: nuclei count (cytotoxicity indicator), at 2.08 µM; inhibition: at 2 µM, stronger effect = higher value, 0% TNFa-plus-vehicle, 100% no-TNFa wells
[2] = inhibitors of mutant huntingtin aggregation, primary screen, imaging, exon1htt(103Q)mCFP cells, high-content imaging (AID 483;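 active = visual image review flags a hit and inhibition of aggregation exceeds 20%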;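 also: compound exposure lasted 3 days before fixation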;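 as to nuclei count: percent of the per-plate median nuclei count of sample wells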); settings: exon1htt(103Q)mCFP cell line, aggregate imaging, at 2 µM; inhibition of aggregation: stronger effect = higher value; nuclei count: measured here: cell count, toxicity
[3] = inhibitors of E-selectin induction by TNFa, primary screen, imaging, HUVEC, immunofluorescence, MLSMR starter and 10KST1 sets (AID 487;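 active = visually confirmed hit in the image check and inhibition above 20%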;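 as to inhibition: signal is fraction of cell area covered by stained E-selectin grains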;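 as to nuclei count: 100% = median nuclei count of all wells on the same plate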); settings: HUVEC TNFalpha-induced E-selectin immunofluorescence imaging, at 2 µM; inhibition: stronger effect = higher value; nuclei count: measured here: cell number, toxicity
[4] = target: Voltage-gated potassium channel subunit beta-2 (Rattus norvegicus) (UniProt P62483); experiment: KvBeta enzyme negative modulators, primary screen, biochemical, NADPH fluorescence (AID 622;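 active = fluorescence slope higher than the sample average by over 3 SD, cut at about -0.22 in these data, passing the limit was not always enough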;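 also: slope of raw intensity against log time taken from 70 to 1610 s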); settings: recombinant KvBeta, 4-cyanobenzaldehyde reduction, at 10 µM, stronger effect = higher value
[5] = target: Voltage-gated potassium channel subunit beta-2 (Rattus norvegicus) (UniProt P62483); experiment: KvBeta positive modulators, primary screen, biochemical, NADPH fluorescence (AID 623); settings: Recombinant KvBeta, NADPH fluorescence decrease slope, 10 min; at 10 µM; stronger effect = lower value;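 also: fluorescence intensity change per second fitted from 20 to 320 s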
[6] = target: Alpha-2C adrenergic receptor (Homo sapiens) (UniProt P18825); experiment: modulators of alpha2C/GIRK thallium flux, primary screen, cell-based, HEK293 alpha2C/GIRK1/2 (AID 624;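 active = fluorescence slope after compound addition differing from the mean of all screened samples at 99.7% confidence, in either direction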;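 also: slope of fluorescence ratio to pre-addition baseline per second over 15 to 24 s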); settings: thallium flux BTC fluorescence, at 10 µM, actives lie on both sides
[7] = inhibitors of Sendai virus-induced IRF3 signaling, primary screen, TLR/RLR signaling modifier project, cell-based, Sendai virus stimulus, luciferase, 10K MLSCN set (AID 602276;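 active = inhibition at or above 50% at 10 µM; inactive = inhibition below 50%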;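 also: firefly luciferase from ISG56 promoter only with Renilla not read in this screen; 0% = Sendai virus plus DMSO and 100% = medium plus DMSO without virus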); settings: HEK293 RL24 IRF3 luciferase reporter, at 10 µM, stronger effect = higher value
[8] = inhibitors of poly I:C-induced TLR3 signaling, primary screen, cell-based, poly I:C stimulus, luciferase, 10K MLSCN set (AID 602277;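 active = inhibition of the reporter signal at or above 50%; inactive = inhibition below 50%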); settings: HEK293-TLR3 RL24 IRF3 luciferase reporter, at 10 µM, stronger effect = higher value

Sequence of Voltage-gated potassium channel subunit beta-2 (Rattus norvegicus) (P62483 whole entry, looked up): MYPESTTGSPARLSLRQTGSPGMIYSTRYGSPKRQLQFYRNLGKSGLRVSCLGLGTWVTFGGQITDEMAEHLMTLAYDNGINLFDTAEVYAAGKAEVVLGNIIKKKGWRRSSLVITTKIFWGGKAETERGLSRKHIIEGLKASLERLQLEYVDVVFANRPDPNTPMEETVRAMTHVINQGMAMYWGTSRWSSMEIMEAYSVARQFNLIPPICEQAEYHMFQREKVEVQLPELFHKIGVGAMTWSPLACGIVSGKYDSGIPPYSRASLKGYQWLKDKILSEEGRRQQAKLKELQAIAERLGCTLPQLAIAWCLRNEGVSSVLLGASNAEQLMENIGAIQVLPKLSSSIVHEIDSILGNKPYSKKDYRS
Sequence of Alpha-2C adrenergic receptor (Homo sapiens) (P18825 whole entry, looked up): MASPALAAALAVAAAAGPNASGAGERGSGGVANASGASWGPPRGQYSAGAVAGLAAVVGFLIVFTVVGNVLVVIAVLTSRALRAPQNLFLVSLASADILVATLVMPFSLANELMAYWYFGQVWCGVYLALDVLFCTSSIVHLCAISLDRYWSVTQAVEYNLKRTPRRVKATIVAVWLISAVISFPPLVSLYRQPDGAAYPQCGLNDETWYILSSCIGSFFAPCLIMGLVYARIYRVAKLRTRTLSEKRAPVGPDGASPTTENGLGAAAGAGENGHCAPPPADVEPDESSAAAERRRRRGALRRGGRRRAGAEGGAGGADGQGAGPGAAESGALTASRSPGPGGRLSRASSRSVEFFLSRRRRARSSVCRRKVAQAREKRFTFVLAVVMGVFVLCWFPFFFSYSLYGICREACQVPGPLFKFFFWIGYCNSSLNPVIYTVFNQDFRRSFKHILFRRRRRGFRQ

Row | Structure (SMILES) | cell count [1] | inhibition [1] | inhibition of aggregation [2] | nuclei count [2] [%] | inhibition [3] | nuclei count [3] [%] | fluorescence slope [4] | NADPH fluorescence slope [5] | slope [6] | inhibition [7] | inhibition [8]
1 | CCOC(=O)c1[nH]c(C)c(C(=O)Nc2ccc(C)cc2C)c1C | 505 | 5.8% (inactive) | 20.1% (inactive) | 36.6 | -53.4% (inactive) | 103 | -0.585 (inactive) | -1.3e-05 (inactive) | 0.00666 (inactive) | 1.87% (inactive) | 16.3% (inactive)
2 | Cc1cc(C(=O)CSCCCn2c(=O)[nH]c3ccccc32)c(C)n1C | 494 | -3.3% (inactive) | 28.4% (inactive) | 84.7 | -68.3% (inactive) | 113 | -0.604 (inactive) | -9.1e-06 (inactive) | 0.00689 (inactive) | -10.6% (inactive) | -5.21% (inactive)
3 | O=C(NCCCN1CCCC1=O)C1CCN(S(=O)(=O)N2CCOCC2)CC1 | 195 | 25.3% (active) | 17.1% (inactive) | 94.9 | 27.7% (inactive) | 81.9 | -0.362 (inactive) | -4.9e-05 (inactive) | 0.00575 (inactive) | -12.7% (inactive) | -7.16% (inactive)
4 | Nc1cccc2c1C(=O)N(c1ccccc1)C2=O | 560 | 1.8% (inactive) | -6% (inactive) | 87.9 | 13.9% (inactive) | 107 | -0.0636 (active) | -2.2e-06 (inactive) | 0.00303 (inactive) | -20.4% (inactive) | -40.4% (inactive)
5 | Cc1ccc(C)c(N2CCN(CCCNC(=O)Cn3cc4c(n3)CCCCC4)CC2)c1 | 771 | -4.3% (inactive) | -55.1% (inactive) | 114 | -60.6% (inactive) | 110 | -0.619 (inactive) | -3.7e-05 (inactive) | 0.00461 (inactive) | 7.36% (inactive) | 19% (inactive)
6 | Cc1c(C#N)c(N)c(C(=O)c2ccccc2)n1Cc1ccccc1 | 375 | 0% (inactive) | 15.4% (inactive) | 100 | -38% (inactive) | 117 | -0.512 (inactive) | -1.4e-05 (inactive) | 0.0107 (inactive) | -20.6% (inactive) | 0.155% (inactive)
7 | Oc1cccc(Nc2nc(NCC3CCCO3)c3ccccc3n2)c1 (stereo not drawn) | 555 | -70.4% (inactive) | -4.4% (inactive) | 95.5 | -47.9% (inactive) | 104 | -0.612 (inactive) | 2.9e-05 (inactive) | 0.00401 (inactive) | 14.4% (inactive) | -32.6% (inactive)
8 | Cc1n[nH]c(C)c1N1C(=O)c2cccc3cc(Br)cc(c23)C1=O | 476 | 5.9% (inactive) | -9.9% (inactive) | 103 | -36.7% (inactive) | 123 | -0.375 (inactive) | -7.7e-05 (inactive) | 0.00408 (inactive) | 1.78% (inactive) | 27.1% (inactive)
9 | COC(=O)c1ccnc(/C=N/O)c1 | 715 | -2% (inactive) | -19.8% (inactive) | 112 | 11.2% (inactive) | 108 | -0.578 (inactive) | -2e-05 (inactive) | 0.00558 (inactive) | 15.5% (inactive) | 19.8% (inactive)
10 | COC(=O)Cn1c(CCS(=O)(=O)c2ccc(C)cc2)nc2ccccc21 | 503 | -41.8% (inactive) | 6.7% (inactive) | 57.3 | -69.5% (inactive) | 105 | -0.498 (inactive) | -2.9e-05 (inactive) | 0.00565 (inactive) | 17.1% (inactive) | 28.4% (inactive)
11 | CCOc1ccc(N(CC(=O)NC2CCCC(C)C2C)S(=O)(=O)c2c(C)noc2C)cc1 (stereo not drawn) | 872 | 4% (inactive) | 20.7% (inactive) | 131 | -33.2% (inactive) | 111 | -0.612 (inactive) | 7.5e-06 (inactive) | 0.00653 (inactive) | 1.67% (inactive) | 38.3% (inactive)
12 | CN(C)S(=O)(=O)N1CCN(C(=O)N(c2ccccc2)c2ccccc2)CC1 | 352 | -3.3% (inactive) | 0% (inactive) | 108 | -122% (inactive) | 117 | -0.366 (inactive) | -2e-09 (inactive) | 0.00704 (inactive) | -19.7% (inactive) | -15.1% (inactive)
13 | CN1CCN(c2nc3c(c(=O)[nH]c(=O)n3C)n2CCSc2nc3ccccc3s2)CC1 | 503 | -0.3% (inactive) | 25.5% (inactive) | 106 | 30.5% (inactive) | 100 | -0.578 (inactive) | -3e-05 (inactive) | 0.00601 (inactive) | 12.4% (inactive) | 33.3% (inactive)
14 | NC(=O)CSCc1ccc(Br)cc1 | 313 | 8.3% (inactive) | 12.7% (inactive) | 91.7 | -103% (inactive) | 105 | -0.579 (inactive) | -5e-05 (inactive) | 0.00494 (inactive) | 11.5% (inactive) | 13.5% (inactive)
15 | CCOC(=O)CN1CC23C=CC(O2)C(C(=O)NCc2ccc(F)cc2)C3C1=O (stereo not drawn) | 572 | -2% (inactive) | 15.7% (inactive) | 106 | -142% (inactive) | 131 | -0.589 (inactive) | -1.1e-05 (inactive) | 0.00638 (inactive) | 14% (inactive) | 27.7% (inactive)
16 | CCCNC(=O)Nc1ccccc1C(=O)Nc1ccc(OC)cc1 | 351 | 8.1% (inactive) | -15.5% (inactive) | 104 | 25.8% (inactive) | 108 | -0.445 (inactive) | -1.6e-06 (inactive) | 0.00585 (inactive) | -1.84% (inactive) | 30.5% (inactive)
17 | COc1ccccc1NC(=O)CSc1nnc(-c2ccncc2)o1 | 469 | 5.3% (inactive) | -7.5% (inactive) | 110 | -23.6% (inactive) | 117 | -0.506 (inactive) | 1.9e-05 (inactive) | 0.00395 (inactive) | -2.18% (inactive) | -9.84% (inactive)
18 | CCOC(=O)c1sc(NC(=O)COC(=O)Cn2cnc3ccccc32)c(C(=O)OCC)c1C | 398 | 4.3% (inactive) | 2.6% (inactive) | 90.6 | -109% (inactive) | 115 | -0.613 (inactive) | -3e-05 (inactive) | 0.00913 (inactive) | 13.7% (inactive) | -7.45% (inactive)
19 | CC(=O)N1c2c(cc(Br)cc2S(=O)(=O)NCC2COc3ccccc3O2)CC1C (stereo not drawn) | 651 | -0.5% (inactive) | 19.1% (inactive) | 104 | -47.6% (inactive) | 116 | -0.53 (inactive) | -7.4e-05 (inactive) | 0.00624 (inactive) | 13.1% (inactive) | 10.4% (inactive)
20 | COCCCNC(=O)c1ccc(CS(=O)(=O)c2ccc(OC)cc2)o1 | 696 | -8.1% (inactive) | 5.6% (inactive) | 101 | -54.8% (inactive) | 115 | -0.519 (inactive) | -5.8e-05 (inactive) | 0.00615 (inactive) | 7.18% (inactive) | 13.8% (inactive)
21 | Cc1nnc(NC(=O)c2ccccc2F)s1 | 421 | 6% (inactive) | 14.2% (inactive) | 103 | 6.9% (inactive) | 125 | -0.614 (inactive) | 5.1e-06 (inactive) | 0.00652 (inactive) | -6.19% (inactive) | -17.6% (inactive)
22 | CC1CC(C)CN(CC(=O)Nc2ccc(S(N)(=O)=O)cc2)C1 (stereo not drawn) | 368 | 1.4% (inactive) | -27.5% (inactive) | 113 | 30.9% (inactive) | 96.7 | -0.517 (inactive) | -3e-05 (inactive) | 0.00537 (inactive) | 7.84% (inactive) | 12.5% (inactive)
23 | O=C(CSc1nnc(-c2ccccc2)o1)NC1CCCCC1 | 355 | 0% (inactive) | 8% (inactive) | 109 | -10.5% (inactive) | 103 | -0.55 (inactive) | 2e-05 (inactive) | 0.0067 (inactive) | 5.13% (inactive) | 0.841% (inactive)
24 | CCCC1CCC(C(=O)Nn2cnc3ccccc3c2=O)CC1 (stereo not drawn) | 271 | 3.9% (inactive) | 17.1% (inactive) | 86.9 | 33.8% (inactive) | 77.6 | -0.478 (inactive) | 2.4e-05 (inactive) | 0.00566 (inactive) | 6.74% (inactive) | 21.4% (inactive)
25 | CCOC(=O)c1ccccc1NC(=O)c1c(O)c2ccccc2n(CC)c1=O | 649 | -12.8% (inactive) | -35.3% (inactive) | 101 | 20.2% (inactive) | 120 | -0.489 (inactive) | -0.000195 (inactive) | 0.00747 (inactive) | -2.85% (inactive) | 9.26% (inactive)
26 | Cc1cc(/C=N/n2cnnc2)c(C)n1-c1cccc(Cl)c1 | 567 | 4.7% (inactive) | 31% (inactive) | 32.1 | 40.1% (inactive) | 46 | -0.364 (inactive) | -3.8e-05 (inactive) | 0.00449 (inactive) | 13.2% (inactive) | 21.5% (inactive)
27 | COc1cc(CN2CCSCC2)cc(OC)c1OC | 642 | -1.9% (inactive) | 12.3% (inactive) | 60.4 | -13.9% (inactive) | 98.2 | -0.486 (inactive) | 2.1e-05 (inactive) | 0.00258 (inactive) | -4.06% (inactive) | 20% (inactive)
28 | O=c1cc(C(F)F)oc2c1ccc1ccccc12 | 398 | -4% (inactive) | 14.2% (inactive) | 94 | -244% (inactive) | 99.4 | -0.349 (inactive) | -1.6e-05 (inactive) | 0.00247 (inactive) | 9.69% (inactive) | 19.9% (inactive)
